Bioassay records deposited in PubChem BioAssay by National Center for Advancing Translational Sciences (NCATS).
HT1080 IDH1KD tx = qHTS for induction of synthetic lethality in tumor cells producing 2HG: qHTS for the HT-1080-IDH1KD cell line; Potency, µM (top dose mostly 46.1 µM), most hits filed as cytotoxic; HT-1080 IDH1 knockdown viability, ATP luminescence, 48 h; AID 686971, 2013; actives 2% (n = 360,000)
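Cytotoxicity counter-line: IDH1KD HT-1080, 48 h, CellTiter-Glo. Curves classed by r2, magnitude and activity.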
IL-1B inflam inh = qHTS for Inhibitors of Inflammasome Signaling: IL-1-beta AlphaLISA Primary Screen. THP-1 LPS/ATP IL-1B secretion, AlphaLISA, 16 h; active compounds read low. activity change, % at 57.5 µM. actives 4.7% (n = 360,000); in the data active = activity change below about -50%; inconclusive = mostly about -30% to -49%
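Secreted IL-1B measured by AlphaLISA bead assay after 16 h compound exposure of THP-1 cells; compounds (final up to 57.5 uM) added 1 h before LPS (250 ng/mL) and ATP (1.25 mM) stimulation; lower signal means less secretion.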
HT1080NT lethal = qHTS for induction of synthetic lethality in tumor cells producing 2HG: qHTS for the HT-1080-NT fibrosarcoma cell line; HT-1080-NT fibrosarcoma viability, CellTiter-Glo ATP luminescence, 48 h; Potency, µM (series often up to 46.1 µM), actives largely listed as cytotoxic; actives 1.6% (n = 360,000); AID 686970, 2013;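 also: NT is the 2HG producing partner of a matched IDH1 knockdown line; nearly all actives have a fitted effect of over 55% in size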
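A 48-hour cytotoxicity screen used HT-1080-NT cells plated 2 hours before compound delivery. ATP-based CellTiter-Glo luminescence measured viability, normalized to DMSO and no-cell controls.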
DT40 TDP1 CPT = qHTS for Inhibitors of human tyrosyl-DNA phosphodiesterase 1 (TDP1): qHTS in cells in presence of CPT | Potency, µM (doses to about 46.2 µM), usual class: inhibitors | chicken DT40 Tdp1-/-;hTDP1 cells + 20 nM CPT, ATP luminescence, 48 h | actives 12% (n = 420,000) | AID 686979, 2013; also: nearly all actives have a fitted effect of over 55% in size
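Cell growth measured by CellTiter-Glo luminescence after a minimum 48 h, 37 C compound exposure with 20 nM CPT in Tdp1-knockout DT40 cells stably expressing hTDP1, seeded 400/well; qHTS titration format.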
TDP1 cell noCPT = qHTS for Inhibitors of human tyrosyl-DNA phosphodiesterase 1 (TDP1): qHTS in cells in absence of CPT. actives 15% (n = 420,000). AID 686978, 2013. Potency, µM (highest dose often 46.2 µM), actives largely listed as inhibitors. DT40 Tdp1-/- hTDP1 cells, no CPT, ATP luminescence, 48 h; also: nearly all actives have a fitted effect of over 55% in size
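Camptothecin absent (DMSO only). Human TDP1-complemented DT40 knockout cells, 400 cells/well, 37 °C for minimum 48 hr; ATP measured via CellTiter-Glo, 30 min dark incubation, luminescence.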
Large screens that a line does not name were inactive. Sampled rows, rich in hits. Any-hit rate of the full collection: about 19%. Unless noted, calls follow the shape of the dose curve; as a rule, active = well fitted curve in the direction sought with a large enough effect; inconclusive = small, poorly fitted or top-dose-only effect, or another doubt; inactive = no such curve, though single readings can be large; an effect the other way counts as inactive or inconclusive.

Cc1cc(C)c(C(=O)Nc2ccccc2)c(SCC(=O)Nc2ccc(Br)cc2C)n1	DT40 TDP1 CPT 16.4µM, TDP1 cell noCPT 23.1µM (no result: HT1080 IDH1KD tx, IL-1B inflam inh, HT1080NT lethal)
CCC(=O)N1CCc2cc(Br)cc(S(=O)(=O)N3CCN(c4ccccc4OC)CC3)c21	DT40 TDP1 CPT inconclusive, TDP1 cell noCPT 23µM (no result: HT1080 IDH1KD tx, IL-1B inflam inh, HT1080NT lethal)
CCOC(=O)c1oc2ccccc2c1NC(=O)c1ccc(Cl)s1	DT40 TDP1 CPT inconclusive, TDP1 cell noCPT inconclusive
CCN(Cc1ccc(C#CCCO)cc1)CC1CCCN(CCc2cccc(OC)c2)C1 (configuration not stated)	DT40 TDP1 CPT inconclusive, TDP1 cell noCPT 21µM
CC(=O)NS(=O)(=O)c1cccnc1Nc1ccc(Cl)cc1	DT40 TDP1 CPT inconclusive, TDP1 cell noCPT inconclusive
CCCCCCCCN1C(=O)[C@H](CC(=O)N2CCN(C(=O)c3ccco3)CC2)C[C@@]2(C(=O)OCC)CCCC=C12	HT1080 IDH1KD tx inconclusive, HT1080NT lethal inconclusive, DT40 TDP1 CPT inconclusive, TDP1 cell noCPT inconclusive
CC(=O)c1cccc(NC(=O)c2ccc(S(=O)(=O)N3CCCCC3)cc2)c1	DT40 TDP1 CPT 23µM, TDP1 cell noCPT 18µM
COc1ccc(-c2csc(N3CCOCC3)n2)cc1OC	IL-1B inflam inh inconclusive
COc1cc(CN2CCN(C(=O)CC(C)C)CC2)c([N+](=O)[O-])cc1OC	none
Cc1ccc2nc(N3CCN(S(=O)(=O)c4ccc5c(c4)OCCO5)CC3)c(C#N)cc2c1	DT40 TDP1 CPT 11.2µM, TDP1 cell noCPT inconclusive
CCCCCCCN(C(=O)CCl)c1cccc(C)c1	HT1080 IDH1KD tx inconclusive, IL-1B inflam inh -105.2, DT40 TDP1 CPT inconclusive, TDP1 cell noCPT 23.1µM
COc1ccc(OC)c2sc(N(CCN(C)C)C(=O)c3ccc4ccccc4c3)nc12	DT40 TDP1 CPT inconclusive, TDP1 cell noCPT inconclusive
CN1CCN(CCCNC(=O)c2ccc3c(c2)N(Cc2ccccc2)CCS3)CC1	DT40 TDP1 CPT 21µM, TDP1 cell noCPT inconclusive
CCOC(=O)c1ccc(NC(=O)Cn2nnc3ccccc32)cc1	DT40 TDP1 CPT 23µM, TDP1 cell noCPT 10µM
CCN(CC)CCCNC(=O)c1cn(CC)c2cc(N3CCN(C(=O)c4ccco4)CC3)c(F)cc2c1=O	none
CC1(c2ccc(Cl)cc2)NC(=O)N(CC(=O)NCc2ccc(F)cc2)C1=O (configuration not stated)	none
COc1ccc(CNC(=O)/C=C/c2ccc(S(=O)(=O)NCc3ccco3)cc2)cc1OC	DT40 TDP1 CPT inconclusive, TDP1 cell noCPT 26µM
COc1ccccc1C(=O)N(CCN(C)C)c1nc2cc(C)cc(C)c2s1	DT40 TDP1 CPT inconclusive, TDP1 cell noCPT 26µM
Cc1ccccc1NC(=O)CSc1nnc(-c2ccco2)n1N	none
COc1ccc(N2CCN(C(=O)c3nc4nc(C)cc(C)n4n3)CC2)cc1	none
NC(=O)CCCn1c(C(=O)c2cc(Cl)c(N)c(Cl)c2)c2ccc(C(F)(F)F)cc2[n+]1[O-]	DT40 TDP1 CPT inconclusive, TDP1 cell noCPT 18.4µM
COc1cc2c(cc1OC)CN(CC(=O)Nc1ccc(F)cc1)C(C(=O)O)C2 (configuration not stated)	none
Cc1cc(C(=O)OCC(=O)N2CCN(C(=O)c3ccco3)CC2)c(C)n1-c1ccc(F)cc1	TDP1 cell noCPT inconclusive
O=C(Nc1ccc(N2CCCC2)cc1)c1cc([N+](=O)[O-])ccc1N1CCOCC1	HT1080 IDH1KD tx inconclusive, DT40 TDP1 CPT inconclusive, TDP1 cell noCPT 23µM
CCN(C(=O)COc1ccccc1)C1CCCCC1	DT40 TDP1 CPT 21µM, TDP1 cell noCPT inconclusive
CCOc1ccc2oc(C(=O)O)c(C)c2c1	none
CC(=O)c1ccc(N2CCN(C(=S)Nc3ccccc3)CC2)cc1	DT40 TDP1 CPT inconclusive, TDP1 cell noCPT 21µM
COc1cccc(N2CCN(Cc3nnc(-c4ccc5c(c4)OCO5)o3)CC2)c1	none (no result: HT1080 IDH1KD tx, IL-1B inflam inh, HT1080NT lethal)
O=C(CSc1nc2ccccc2c(=O)[nH]1)Nc1ccc(S(=O)(=O)N2CCCC2)cc1	HT1080 IDH1KD tx inconclusive, HT1080NT lethal inconclusive, DT40 TDP1 CPT 16.4µM, TDP1 cell noCPT inconclusive
O=c1oc2ccc(Cl)cc2cc1-c1cn2c(n1)sc1ccccc12	none (no result: HT1080 IDH1KD tx, IL-1B inflam inh, HT1080NT lethal)
